Data as given in PubChem BioAssay AID1430 (University of Pittsburgh Molecular Library Screening Center, 2008).
Screen size: about 220,000 compounds; about 240 (0.11%) were called active. The sample holds actives, similar compounds and a random draw of the others, so the mix is not that of the screen.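 The calls were made as follows: active = inhibition of 50% or more in the single-dose primary screen; inactive = inhibition below 50%.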

test system: hexokinase 1 [Trypanosoma brucei]; assay: Trypanosoma brucei hexokinase 1 inhibitors, primary screen, biochemical, G6PDH-coupled NADH absorbance, MLSCN library (AID 1430); conditions: recombinant TbHK1, G6PDH-coupled NADH A340; at 10 µM; stronger effect = higher value

| SMILES | inhibition |
| --- | --- |
| CC/C(=N\NC(=S)NC(C)C)c1ccc(OC(F)F)cc1 | 10.1% (inactive) |
| O=C(CCN1C(=O)C2C3C=CC(C3)C2C1=O)Nc1ccccc1F (centres undefined) | -3.82% (inactive) |
| O=C(CN1C(=O)C2C3C=CC(C3)C2C1=O)NCCc1ccccc1Cl (centres undefined) | 57.8% (active) |
| CN(CC#CCC(c1ccccc1)c1ccccc1)C(C)(C)C | -4.21% (inactive) |
| COc1ccc(NS(=O)(=O)c2cc(NC(=O)CC(=O)c3ccc([N+](=O)[O-])cc3)ccc2C)cc1 | -3.8% (inactive) |
| O=c1c(-c2ccccc2)cnc2n1CCS2 | -3.12% (inactive) |
| COc1cc(CN(C)Cc2nc3cc(C(F)(F)F)ccc3c(=O)[nH]2)ccc1OC(F)F | 1.94% (inactive) |
| O=C(O)COc1ccc(/C=N/O)cc1Br | 6.57% (inactive) |
| Cn1nc(C(F)(F)F)cc1-c1ccc(/C=C(\C#N)C(=O)c2cccc(C(F)(F)F)c2)s1 | 20.2% (inactive) |
| CC(C)CNC(=O)COC(=O)/C=C/c1ccco1 | -4.39% (inactive) |
| OCCn1c(-c2ccccc2)csc1=Nc1ccccc1 | -11.3% (inactive) |
| COc1cccc(/C=N/Nc2cc(C)nc(-c3ccccc3O)n2)c1O | -40% (inactive) |
| CC(C)COC(=O)n1c(=O)oc2ccc(S(=O)(=O)N3CCCCC3)cc21 | -6.57% (inactive) |
| O=C(CN1C(=O)C2C3C=CC(C3)C2C1=O)NCC1COc2ccccc2O1 (centres undefined) | -4.57% (inactive) |
| CCOC(=O)CSC1=N/C(=C/c2ccc(-n3cncn3)cc2)C(=O)N1C(C)=O | -7.02% (inactive) |
| CCOC(=O)C1(c2ccccc2)NC(c2ccc(N(C)C)cc2)C2C(=O)N(C)C(=O)C21 (centres undefined) | -3.65% (inactive) |
| CC1CCCN(C(=O)c2ccc3c(c2)C(=O)N(CCC2=CCCCC2)C3=O)C1 (centres undefined) | 9.11% (inactive) |
| Cc1ccc(SC(C)C(=O)NCc2ccc(F)cc2)cc1 (centres undefined) | 4.64% (inactive) |
| O=C(NCCc1ccccc1)C1CCC(Cn2c(=O)c3ccccc3n(Cc3cccnc3)c2=O)CC1 (centres undefined) | -9.56% (inactive) |
| Cc1cccc(NC(=S)N2CCC(O)CC2)c1C | 5.41% (inactive) |
| Cc1nc2nc[nH]n2c(=O)c1C/C=C/c1ccccc1 | -2.13% (inactive) |
| C/C(=N\Nc1cccc(C(=O)O)c1)c1ccc2c(c1)Nc1ccccc1S2 | -4.39% (inactive) |
| Cc1ccc(C2=N/C(=C\c3ccc(OS(=O)(=O)c4ccc(C)cc4)cc3)C(=O)O2)cc1 | 2.44% (inactive) |
| CC1(C)CC(=O)C=C(NCCCN2CCCC2=O)C1 | 0.498% (inactive) |

| SMILES | inhibition |
| --- | --- |
| C/C(CC1CC(C)(C)OC1=O)=N/Nc1nc(-c2ccccc2)cs1 (centres undefined) | -4.91% (inactive) |
| O=C(CCc1[nH]c2ccccc2c1Sc1ccccc1)N(CCO)CCO | 19.8% (inactive) |
| COC(=O)C1CCN(C(=O)c2cc(=O)[nH]c3ccccc23)CC1 | -8.77% (inactive) |
| COc1ccc(NC(=O)c2cc3nc(-c4ccccc4)cc(C)n3n2)cc1OC | -16.7% (inactive) |
| CC(=O)c1ccc(S(=O)(=O)Nc2ccc(C(=O)NCC(c3ccccc3)N(C)C)cc2)cc1 (centres undefined) | -5.8% (inactive) |
| N#Cc1ccc(Oc2ccc(C(F)(F)F)cc2NC(=O)c2ccc(F)cc2)cc1 | -2.47% (inactive) |
| O=C1CC(c2cccc(Cl)c2)CC(O)=C1C=Nc1ccccc1 (centres undefined) | -3.36% (inactive) |
| O=C(Cn1c(N2CCN(C/C=C/c3ccccc3)CC2)nc2ccccc21)c1ccccc1 | -2.21% (inactive) |
| Cc1cc(C)n2nc(C(=O)N(C)C(c3ccccc3)c3ccccc3)nc2n1 | 1.27% (inactive) |
| O=C(Nc1ccc(N2C(=O)c3cccc4cccc(c34)C2=O)cc1)c1ccc(N2CCCCC2)c([N+](=O)[O-])c1 | -9.23% (inactive) |
| COc1ccc(C(=O)NC2(C(F)(F)F)NC(=O)N(CCCc3ccccc3)C2=O)c(OC)c1OC (centres undefined) | -4.23% (inactive) |
| CC1(C)CC(=O)C=C(NCCN2CCNCC2)C1 | -12.2% (inactive) |
| CC(=O)Nc1ccc(S(=O)(=O)N(CCc2ccccc2)CC(=O)N/N=C/c2ccc(C(=O)O)cc2)cc1 | -12.9% (inactive) |
| Cc1nc(-c2ccc(Cl)cc2)sc1C(=O)NN | -13% (inactive) |
| Cc1ccccc1NC(=S)N(CCCN1CCOCC1)Cc1cccs1 | 25.4% (inactive) |
| COC(=O)Nc1ccc(S(=O)(=O)N2CCN(CCN3C(=O)C4C5C=CC(C5)C4C3=O)CC2)cc1 (centres undefined) | 1% (inactive) |
| COc1ccccc1NC(=O)C1CCCN(c2cc(C)nc3ncnn23)C1 (centres undefined) | -1.1% (inactive) |
| C/C(=N/NC(=O)CSc1ccccn1)c1ccc([N+](=O)[O-])cc1 | -9.77% (inactive) |
| C=CCN1C=C2C(=O)C(C)(OC(=O)CCc3ccccc3)C(=O)C=C2C=C1c1ccc(C#N)cc1 (centres undefined) | -9.51% (inactive) |
| Cc1ccc(/C=C/C(=O)Nc2ccc([N+](=O)[O-])c(NC(=O)/C=C/c3ccc(C)o3)c2)o1 | -13.6% (inactive) |
| CCc1ccc(NC2Nc3cc(C)nn3S2)cc1 (centres undefined) | -2.97% (inactive) |
| Cc1cccc(C)c1NC(=O)C(c1ccccc1)N1CC(=O)Nc2ccccc21 (centres undefined) | 3.26% (inactive) |
| CCOC(=O)C1CCN(C(=O)C2(NC(=O)Nc3cccc(F)c3)CCCCC2)CC1 | -1.28% (inactive) |
| O=C1NC(c2cccc(Cl)c2)Nc2ccccc21 (centres undefined) | -2.98% (inactive) |

| SMILES | inhibition |
| --- | --- |
| O=S(=O)(NC1CCCCC1)c1ccc(F)c2ccccc12 | 2.7% (inactive) |
| CCOc1ccccc1C(=O)NC1CC2CCCC(C1)N2Cc1ccccc1 (centres undefined) | 3.91% (inactive) |
| O=C(Cn1cnc([N+](=O)[O-])n1)NCCc1ccccc1 | -4.47% (inactive) |
| CCc1cccc2c3c([nH]c12)C(CC)(CC(=O)O)OCC3 (centres undefined) | -3.41% (inactive) |
| Cc1cc2nc(SCCN3CCOCC3)[nH]c2cc1C | 2.94% (inactive) |
| Cc1ccc2[nH]c(C)c(CCNC(=O)NC3CCCCC3)c2c1 | -1.75% (inactive) |
| S=C(NCc1ccc2c(c1)OCO2)NCc1ccco1 | -4.45% (inactive) |
| S=c1nccc(-c2cc(Cl)sc2Cl)[nH]1 | -7.08% (inactive) |
| CCCSc1ncccc1C(=O)O | -11% (inactive) |
| Cc1ccc(-n2c(C)cc(C(=O)CSc3nnc4ccccn34)c2C)cc1 | -7.8% (inactive) |
| O=C1C(=O)N(c2ccccc2)c2ccccc21 | -11.4% (inactive) |
| Cc1cc(=O)oc(C)c1C(=O)NC1CC(C)(C)NC(C)(C)C1 | -4.42% (inactive) |
| Cc1ccc(C)c(NC(=S)NNC(=O)c2csc(C)c2)c1 | 3.89% (inactive) |
| COCCNC(=S)N/N=C/c1c(C)[nH]c2ccccc12 | -58.6% (inactive) |
| O=C(NNC(=O)c1csc(-c2cccnc2)n1)Nc1ccc(Cl)cc1 | 1.85% (inactive) |
| COC(C[C@H](O)CC(=O)COCc1ccccc1)OC | -5.95% (inactive) |
| COCCCNc1nc2c(-c3cccc(C(F)(F)F)c3)nnn2c2ccccc12 | -3.92% (inactive) |
| COCCNC(=O)c1ccc(-n2c(SCc3cccnc3)nc3ccccc3c2=O)cc1 | -6.28% (inactive) |
| COC(=O)c1cccc([N+](=O)[O-])c1CS(=O)(=O)c1ccc(C)cc1 | -5.68% (inactive) |
| C=C(C)C(=O)Nc1cccc(C2=NOC3(C2)C[C@H](C(N)=O)N(C(=O)C(c2ccccc2)c2ccccc2)C3)c1 (some centres undefined) | 7.7% (inactive) |
| CC1(C)OC(=O)C(=CNC(CO)C(=O)O)C(=O)O1 (centres undefined) | 2.5% (inactive) |
| CCOC(=O)C(=O)Nc1nc(-c2ccccc2)c(CC)s1 | -8.25% (inactive) |
| COCCNc1cc(NCCOC)c([N+](=O)[O-])cc1[N+](=O)[O-] | -26.9% (inactive) |
| CCC(CC)C(=O)N1CCN(c2cccc(C)c2C)CC1 | -4.04% (inactive) |

| SMILES | inhibition |
| --- | --- |
| Cc1c(Cl)c([N+](=O)[O-])nn1Cc1ccc(C(=O)N/N=C\c2cc(Cl)ccc2O)o1 | 0.728% (inactive) |
| Cc1cc(OC(=O)c2ccccc2)c([N+](=O)[O-])c(=O)[nH]1 | -5.67% (inactive) |
| CC(=O)Nc1ccc(NC(=O)C(C)OC(=O)c2ccccc2C(=O)c2ccc(Cl)c([N+](=O)[O-])c2)cc1 (centres undefined) | -6.27% (inactive) |
| CCc1ccc(-c2nn(-c3ccccc3)cc2CSC(=N)N)cc1 | 14% (inactive) |
| COc1cc(NC(=O)COC(=O)c2cnc(C)cn2)c(C)cc1[N+](=O)[O-] | -6.37% (inactive) |
| O=C(NC(=S)Nc1cc(C(F)(F)F)ccc1N1CCOCC1)c1ccc(-c2cccc(Cl)c2)o1 | -33.5% (inactive) |
| O=C(COC(=O)/C=C/c1cn(-c2ccccc2)nc1-c1cccnc1)Nc1ccc(Cl)cc1Cl | -3.93% (inactive) |
| O=C(O)C(c1ccccc1)C1(O)CCCCC1 (centres undefined) | -7.32% (inactive) |
| Cc1ccc(S(=O)(=O)NC(=O)Nc2nc(-c3ccc(F)c(F)c3)cs2)cc1 | -8.79% (inactive) |
| C/C(=N/Nc1ccc(Cl)cc1)c1cnnc(-c2ccccc2)n1 | -3.6% (inactive) |
| Cc1ccc(Oc2nc(-c3ccccn3)nc3ccccc23)cc1 | -12.7% (inactive) |
| Fc1ccc(/C=N/Nc2nc(-c3cccnc3)nc3ccccc23)cc1 | -55.8% (inactive) |
| O=S(=O)(Nc1ccc2cn[nH]c2c1)c1ccccc1 | -2.67% (inactive) |
| Cc1ccc(CNC(=O)COc2ccc(S(=O)(=O)NC(C)C)cc2)cc1 | -6.99% (inactive) |
| N#Cc1c(N)nc2c(c1N)CC(C(F)(F)F)O2 (centres undefined) | 4.59% (inactive) |
| O=C(NN=C1CCC(=NNC(=O)c2cccnc2)CC1)c1cccnc1 | -1.3% (inactive) |
| CCOC(=O)C1CCN(CCC(=O)Nc2cccc(C)c2)CC1 | -3.14% (inactive) |
| CCN(C(=O)CN1CCN(Cc2ccccc2)CC1)c1c(N)n(Cc2ccccc2)c(=O)[nH]c1=O | 4.79% (inactive) |
| CC1CC(C)CN(S(=O)(=O)c2ccc(C(=O)NN3CCOCC3)cc2)C1 (centres undefined) | -4.58% (inactive) |
| CN(C)c1ccc(C=C2C(=O)OC3(CCCC3)OC2=O)cc1 | -24.4% (inactive) |
| Cc1ccc(N(C(=O)Cc2cccs2)C(C(=O)NCC2CCCO2)c2ccncc2)cc1 (centres undefined) | -7.37% (inactive) |
| COc1cccc(CC2(CO)CCCN(Cc3nc(-c4cccs4)oc3C)C2)c1 (centres undefined) | 6.9% (inactive) |
